# Screens (PubChem BioAssay)
# HT1080 IDH1KD tx – HT-1080 IDH1 knockdown cell toxicity (counter line). HT-1080 IDH1 knockdown viability, ATP luminescence, 48 h. AID 686971. 360,000 tested, 2% active. Potency, µM (highest dose often 46.1 µM), for inactives: at the top dose activity, negative = toxicity, most hits filed as cytotoxic;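 note: 0% = DMSO wells and -100% = cell-free medium wells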
#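 Cytotoxicity counter-line: IDH1KD HT-1080, 48 h, CellTiter-Glo. Curves classed by r2, magnitude and activity.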
# KB-3-1 tox – kills parental KB-3-1 adenocarcinoma cells | KB-3-1 viability, CellTiter-Glo ATP luminescence, 72 h | Potency, µM (top dose mostly 46.1 µM), usual class: cytotoxic | 400,000 tested, 1.4% active; note: % is set by controls: 0 for no effect and ±100 for the full control effect; nearly all actives have a fitted effect of over 60% in size
#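 Cells are dispensed, compounds pinned in, plates held at 37 °C for 72 h, then CellTiter-Glo is added and luminescence read after 10 minutes. Cell line: parental KB-3-1 in phenol-red-free DMEM, 10% FBS.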
# HT1080NT lethal – kills 2HG-producing HT-1080-NT fibrosarcoma cells. HT-1080-NT fibrosarcoma viability, CellTiter-Glo ATP luminescence, 48 h. Potency, µM (series often up to 46.1 µM), inactives show at the top dose activity, negative = less viability, hits mostly cytotoxic. 360,000 tested, 1.6% active;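 note: NT is the 2HG producing partner of a matched IDH1 knockdown line; 0% = DMSO-treated cells and -100% = media-only wells without cells; nearly all actives have a fitted effect of over 55% in size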
#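 Toxicity toward the 2HG-producing NT line was scored as %Activity, normalised to DMSO and no-cell wells, from CellTiter-Glo luminescence after 48 hours' treatment.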
# KB-V1 MDR tox – kills drug-selected multidrug resistant KB-V1 cells; Potency, µM (doses to about 46.1 µM), hits mostly cytotoxic; 400,000 tested, 3.4% active; KB-V1 MDR cells viability, CellTiter-Glo, 72 h; note: % is set by controls: 0 for no effect and ±100 for the full control effect; nearly all actives have a fitted effect of over 60% in size
#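 Cytotoxicity toward P-gp-expressing KB-V1 cells was determined as loss of CellTiter-Glo luminescence after 72 h at 37 degrees C. Compounds were tested in quantitative HTS format across a concentration range, with curves fitted to normalized data.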
# SW480 rereplic – induces DNA re-replication in SW480 colon adenocarcinoma cells; SW480 DNA re-replication, Hoechst DNA content imaging, 48 h; Potency, µM (series often up to 46.1 µM), for inactives: at the top dose re-replication activation, most hits filed as activators; 340,000 tested, 1.8% active; AID 624297; note: % of control where 0% means no effect; nearly all actives have a fitted effect of over 55% in size
#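 Cells (250 per well) received 23 nL compound or DMSO by pin tool and were kept 48 hr at 37 C, 5% CO2. Nuclei were then stained with Hoechst for 40 min and scanned for DNA content.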
# MCF10A rereplic – DNA re-replication induction in MCF 10a cells; MCF 10A DNA re-replication, Hoechst nuclear intensity, 48 h; Potency, µM (doses to about 46.1 µM), without a hit: at the highest dose activity, positive = re-replication, hits mostly activators; 350,000 tested, 2.9% active; AID 624296; note: % of control where 0% means no effect; nearly all actives have a fitted effect of over 50% in size
# * marks the source's active call; other numbers are inactive results; i = inactive; u = inconclusive; x = no result given; ! = a repeat was not active; [ ] = dose if it differs, or a comment. An excerpt weighted towards active compounds, which were near 7.9% of everything screened. Calls come from the whole dose curve; as a rule, active = well fitted curve in the direction sought with a large enough effect; inconclusive = small, poorly fitted or top-dose-only effect, or another doubt; inactive = no such curve, though single readings can be large; an effect the other way counts as inactive or inconclusive. Potency is the fitted concentration of half-maximal effect.
SMILES,HT1080 IDH1KD tx,KB-3-1 tox,HT1080NT lethal,KB-V1 MDR tox,SW480 rereplic,MCF10A rereplic
CC(C(=O)NC1CCCC1)N(Cc1ccco1)C(=O)c1snc(C(=O)NC2CCCC2)c1N (stereo not given),3.9%,i,8.9%,i,-1.1%,-8.5%
O=C(N/N=C/c1cccs1)c1cccc2cc[nH]c12,15.8µM*,i,u,20.6µM*,0.4%,19.6%
COc1cc2c(cc1OC)C(C)N(C(=O)Nc1ccccc1)CC2 (stereo not given),2.59µM*,6.51µM*,2.91µM*,u,5.17µM*,u
COc1ccc(/C=C/C(=O)OCc2nc3ccccc3c(=O)[nH]2)c(OC)c1,0.8%,i,-4.4%,i,-2.6%,u
COc1ccc(-c2[nH]ncc2CN2CCCOc3c(cccc3OC)C2)c(OC)c1,4.5%,i,12.5%,i,-137.4%,-7.5%
CCOC(=O)N1CCC(N2CCN(S(=O)(=O)c3ccc4ccccc4c3)CC2)CC1,-15.4%,i,-21.5%,2.59µM*,7.9%,0.0%
Cc1cc(C(=O)Cn2nnc3ccccc3c2=O)c(C)n1-c1ccccc1F,u,5.17µM*,-27.0%,u,12.6%,u
Cc1ccccc1N1CCN(S(=O)(=O)c2ccccc2)CC1,-5.2%,u,1.1%,20.6µM*!,-0.4%,1.0%
Cc1cccc(-c2nc(CN3CCCC(C(=O)NC4CCC(C)CC4)C3)c(C)o2)c1 (stereo not given),-24.5%,i,-26.4%,20.6µM*,u,u
CCOc1ccc(NS(=O)(=O)c2cc(NC(=O)c3cccc(C)c3)ccc2Cl)cc1,25.9µM*,u,u,i,u,u
COc1ccc(S(=O)(=O)N2CCN(C3Cc4ccccc4C3)CC2)cc1,7.8%,i,-4.2%,20.6µM*,-32.4%,-8.4%
COc1cc(/C=N/n2c(-c3ccc4c(c3)NC(=O)CO4)csc2=Nc2cccc(C)c2)ccc1O,-15.2%,i,-9.2%,i,u,23.1µM*
COC(=O)c1ccc(NS(=O)(=O)c2cccc3cccnc23)cc1,-2.2%,i,0.5%,i,10.4%,7.4%
N#CCSc1ccc(S(=O)(=O)N2CCOCC2)cn1,6.4%,i,17.0%,i,-4.6%,1.1%
COc1ccccc1NC(=O)c1ccccc1NC(=O)c1ccccc1,x,i,x,i,x,x
CCSc1nnc(NC(=O)[C@H](C)N2C(=O)C3CC=CCC3C2=O)s1 (stereo not given in full),1.6%,i,3.9%,u,-16.7%,1.1%
CCOC(=O)c1ccccc1NC(=O)Cn1c(-c2nonc2N)nc2ccccc21,0.92µM*,1.03µM*,u,1.46µM*,0.92µM*,0.461µM*
COc1ccccc1N1CCN(C(=O)CCNS(=O)(=O)c2ccc3c(c2)CCN3C(=O)C2CC2)CC1,x,i,x,i,x,x
O=C(NCCc1ccccc1)c1cc(S(=O)(=O)N2CCOCC2)ccc1F,26.5%,i,19.6%,i,2.3%,16.2%
COc1cc(C(=O)C(=O)N2CCN(c3ccccc3)CC2)cc(OC)c1OC,7.31µM*,20.6µM*,u,u,x,x
CC(C)[C@H](NC(=O)c1cccc(S(=O)(=O)N2CCOCC2)c1)C(=O)OCC(=O)Nc1cccc(Br)c1,-0.2%,i,-0.8%,i,1.7%,u
O=C1Nc2ccc(S(=O)(=O)N3CCCCCC3)c3cccc1c23,-8.5%,i,-1.2%,i,-0.2%,20.6µM*
COc1ccc(/C=N/NC(=O)c2[nH]c3ccc(C)cc3c2-c2ccccc2)c(C(=O)O)c1OC,u,i,u,i,u,5.8µM*
CN(c1ccccc1)S(=O)(=O)c1cc(C(=O)OCC(=O)c2c(N)n(C)c(=O)n(C)c2=O)ccc1Cl,-1.0%,i,-7.7%,16.4µM*,-5.9%,3.4%
CC1CCCN(C(C(=O)NC2CCCCC2)c2cc3c(cc2[N+](=O)[O-])OCO3)C1 (stereo not given),-5.5%,u,-5.4%,8.2µM*,-10.5%,-12.8%
SMILES,HT1080 IDH1KD tx,KB-3-1 tox,HT1080NT lethal,KB-V1 MDR tox,SW480 rereplic,MCF10A rereplic
CCC(=O)N1c2ccc(S(=O)(=O)N3CCN(c4ccc([N+](=O)[O-])cc4)CC3)cc2CC1C (stereo not given),6.51µM*,i,u,i,16.4%,-2.5%
COc1cc(SC)ccc1C(=O)NCc1ccccc1,10.1%,i,13.0%,20.6µM*,-130.5%,2.9%
CC1CCCC(NC(=O)COC(=O)/C=C/c2ccco2)C1C (stereo not given),2.9%,i,0.5%[9.24 µM],u,-5.4%,-6.0%
Fc1ccc(Sc2nc(-c3ccccc3)nnc2C(F)(F)F)cc1,23.1µM*,16.4µM*,23.1µM*,i,u,3.66µM*
CN1CCN(S(=O)(=O)c2ccc(N3CCN(S(=O)(=O)/C=C/c4ccccc4)CC3)nc2)CC1,-12.4%,i,-20.7%,i,u,7.31µM*
Cc1ccsc1/C=N/NC(=O)c1ccc2c(c1)OCCO2,-12.7%,i,-6.0%,i,-79.2%,-0.7%
Cc1onc(-c2ccccc2)c1CNS(=O)(=O)c1ccccc1,4.5%,i,11.6%,i,u,7.9%
Cc1ccc(C(=O)N2CCCC(c3ccc(Cl)cc3)=N2)cc1,u,i,u,i,u,18.4µM*
Cc1ccc2c(c1)CC1(CN2C)C(=O)OC2(CCCCC2)OC1=O,14.4%,i,9.8%,i,-4.9%,0.0%
CCOc1ccc(C(=O)Nc2nnc(C3=COCCO3)o2)cc1,-11.8%,0.0012µM*,-1.4%,u,1.1%,10.9%
CCCCCc1c(-c2ccccc2OC)ncn1CCc1ccccc1OC,16.4µM*,23.1µM*,16.4µM*,11.6µM*,x,x
COc1cccc(C2=NOC(C(=O)Nc3cccc(C(C)=O)c3)C2)c1OC (stereo not given),-2.9%,i,0.8%,i,-2.9%,17.0%
CCOc1ccc(CCNC(=O)C(O)c2ccccc2)cc1 (stereo not given),-0.2%,i,5.7%,i,5.4%,-0.6%
Cc1nn2c3c(cnc2c1-c1ccc(Cl)cc1)C(=O)CC(c1ccco1)C3 (stereo not given),-2.4%,i,-0.6%,5.8µM*,2.4%,4.7%
COc1ccc(C)cc1NC(=O)c1cnc2ccc(C)cn2c1=O,x,i,x,i,x,x
CC(C)(C)C1CCc2c(sc(NC(=O)C3CCCO3)c2C(N)=O)C1 (stereo not given),u,i,u,i,u,17.8µM*
CN(C)CCOC(=O)c1ccc2[nH]c3c(c2c1)CSCC3,16.3%,i,22.3%,i,7.31µM*,-12.7%
COc1cccc(C(C)(O)c2nc(-c3ccc4c(c3)OCO4)cs2)c1 (stereo not given),-27.6%,i,-9.5%,i,x,x
Cc1cc(/C=C2/C(=O)N(C)C(=S)N2C)ccc1N1CCCC1,-7.3%,i,-3.9%,u,-7.3%,0.8%
N#Cc1ccc(-c2nc3ccc(Br)cc3c(=O)n2O)cc1,9.7%,u,1.3%,i,-4.5%,0.7%
